This passage reports Inhibition results from ChEMBL document CHEMBL1157539, “Thousands of chemical starting points for antimalarial lead identification” (Nature, 2010).

The assay deals with Plasmodium falciparum. As to the kind of experiment: GSK_TCMDC: Inhibition of Plasmodium falciparum 3D7 in whole red blood cells, using parasite LDH activity as an index of growth. Test compounds present at 2uM. The format is functional.
By Inhibition is commonly meant the share of the control response that was lost under treatment. Low values mean little suppression, high ones strong suppression. `CCc1nc(N)nc(N)c1-c1ccc(C(C)(C)C)cc1` yielded an Inhibition of 94%. With `CCCc1cc(NC2CCN(C)CC2)nc(Nc2cccc(OC)c2)n1`, the Inhibition is given as 100%. `CCNc1cc(C(=O)N[C@@H](Cc2ccccc2)[C@H](O)CNCCCc2ccc(OC)cc2)cc(N2CCCC2=O)c1.O=C(O)C(F)(F)F` registered an Inhibition of 99%. In the case of `COCCNCc1cccc(-c2cc3nccc(Nc4ccc(Oc5ccccc5)cc4)c3cc2Cl)c1` it was 99%; in that of `NCC1CCCN1Cc1cccc(-c2ccc(-c3nc4cc(C(F)(F)F)ccc4[nH]3)s2)c1.O=C(O)C(F)(F)F` (configuration not stated), 100%.

`COc1ccc(CN(C)C(=O)CCNS(=O)(=O)c2ccc3c(c2)OCCCO3)cc1F` had an Inhibition of 96%. As for `CC(O)C1CCCCN1C(=O)c1cccc(-c2ccc(-c3nc4cc(C(F)(F)F)ccc4[nH]3)cc2)c1` (configuration not stated), the figure is 100%. On to `Cc1cccc2nc(-c3cccc(-c4ccc(NC(=O)C(C)CN(C)C)cc4)c3)[nH]c12` (configuration not stated), for which the Inhibition was 100%. On to `CCCCCCNC(=O)C1Cc2c([nH]c3cc(Cl)ccc23)C2(CCN(Cc3ccccc3)CC2)N1` (configuration not stated), for which the Inhibition is reported as 90%. Take `CN1CCCC(CN2CCN(Cc3ccc(-c4ccc(-c5nc6ccccc6[nH]5)cc4)cc3)CC2)C1.O=C(O)C(F)(F)F` (configuration not stated): the Inhibition was 100%. In the case of `CCCNS(=O)(=O)c1ccc(NC(=O)C(C)Oc2ccc([N+](=O)[O-])cc2)cc1` (configuration not stated) it was 100%; in that of `CCCCCN(C(=O)Nc1cc(C(F)(F)F)cc(C(F)(F)F)c1)C(C)c1nc2ccccc2c(=O)n1CC` (configuration not stated), 100%; in that of `Cn1cncc1C(=O)Nc1cccc(-c2ccc(-c3nc4cc(F)ccc4[nH]3)s2)c1`, 99%. Regarding `CCCCCCn1c(Sc2ccc(C#N)c([N+](=O)[O-])c2)nnc1-c1cc(OC)cc(OC)c1`, the Inhibition is given as 95%. As for `Cc1nn(-c2ccc(Cl)cc2)c2[nH]c(CN3CCN(c4cccc(Cl)c4)CC3)cc(=O)c12`, the figure is 98%; as for `CC(=Nc1ccc(Cl)c(Cl)c1)N(C)C.Cl`, 98%. Take `Cc1cc(Nc2ccc(Cl)c(Cl)c2)n2nc(C)nc2n1`: the Inhibition is recorded as 97%. `OC(CNCc1ccccc1Oc1ccccc1)c1cccc(C(F)(F)F)c1` (configuration not stated) had an Inhibition of 100%.

Turning to `CC(=O)NC(c1cccs1)c1cc(Cl)c2cccnc2c1O` (configuration not stated), the Inhibition was determined as 94%. The compound `COc1ccc(CNCc2ccccc2)cc1-c1ccc(S(=O)(=O)NCCN2CCCC2)c(F)c1.O=C(O)C(F)(F)F` showed an Inhibition of 87%. In the case of `CN(C)CCNCc1ccc(-c2ccc3c(Nc4ccc(Oc5ccccc5)cc4)ccnc3c2)o1` it was 100%; in that of `COCCN1CCN(Cc2ccc(-c3cccc(-c4nc5ccccc5[nH]4)c3)cc2)CC1.O=C(O)C(F)(F)F`, 93%. `Cc1ccc(NC(=O)c2ccc(CN3CCCN(Cc4cccc(O)c4)CC3)cc2)cc1F.O=C(O)C(F)(F)F` registered an Inhibition of 97%. As for `CC(C)n1ncc2c3c(N)nc(N)nc3ccc21`, the figure is 98%.

On to `Cl.O=C(Nc1cccc(C2=NCCCN2)c1)Nc1cccc(C2=NCCCN2)c1`, for which the Inhibition was found to be 81%. In the case of `COC(=O)C1(NC(=O)c2ccc(-n3nc(C)c(-c4ccccc4)c3N)cc2)CCCC1` it was 96%. `CC(C)CNCc1ccc(-c2cccc(CN(CCN(C)C)C(=O)NCCc3ccccc3)c2)cc1.O=C(O)C(F)(F)F` displayed an Inhibition of 91%. As for `O=C(NCCN1CCCCC1)c1ccc(CNC(=O)c2ccc(O)c(-c3ccc(Cl)c(Cl)c3)c2)cc1`, the figure is 93%; as for `Fc1ccc2[nH]c(-c3cccc(-c4cccc(CNCCc5ccncc5)c4)c3)nc2c1.O=C(O)C(F)(F)F`, 100%; as for `CC(C)(C)c1cc(C(=O)N2CCN(c3ccc(C(F)(F)F)cn3)CC2)n(Cc2ccc(F)cc2)n1`, 88%.

Take `CC1(C(=O)Nc2ccc([N+](=O)[O-])cc2O)CC2c3ccccc3C1c1ccccc12` (configuration not stated): the Inhibition is given as 98%. In the case of `COc1ccc(CC(Cc2ccc(OC)cc2)NCC(O)c2cccc(Cl)c2)cc1` (configuration not stated) it was 100%. In the case of `FC(F)(F)c1cccc(CCNc2nccc(NCc3ccc(Cl)cc3Cl)n2)c1`, the Inhibition was found to be 97%. On to `COc1ccc(-n2cc(CNCCCn3ccnc3)c(-c3cccc(F)c3)n2)cc1`, for which the Inhibition stood at 98%. As for `COc1cc2c(cc1OC)CN(CCc1ccc(NC(=O)c3cc4cc(OC(F)(F)F)ccc4[nH]3)cc1)CC2`, the figure is 99%. In the case of `CN(C)CCOc1ccc(-c2cc(-c3ccc(Cl)c(O)c3)c(-c3ccncc3)[nH]2)cc1.Cl` it was 98%; in that of `COc1cc(NC(=O)/C=C/c2cccc3cc[nH]c23)ccc1OCCN(C(C)C)C(C)C.Cl`, 99%.
